Source: PubChem BioAssay (EPA / NIEHS)
The source made the active and inactive calls. Rule for the calls: active = hit-call score of the fitted dose curve at least 0.9, where 1 is the maximum; inactive = score below 0.9.

Experiment: BSK_LPS_SRB: Viability Assessment in the BioMAP Diversity Plus: LPS Assay (AID 2283079);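 note: total protein by sulforhodamine B absorbance as a cytotoxicity measure; measured one day after compound addition; fitted in both directions against DMSO so loss or gain of signal counts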
Conditions: primary human HUVEC with PBMC
Outline: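 Co-culture of human umbilical vein endothelial cells and PBMC, read 24 h after dosing. Total protein by 0.1% SRB staining after 10% TCA fixation, absorbance at 560 nm; bidirectional fit against DMSO.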

| SMILES | outcome | AC50 |
| --- | --- | --- |
| Nc1nc(N)c2nc(CNc3ccc(C(=O)N[C@@H](CCC(=O)O)C(=O)O)cc3)cnc2n1 | inactive | – |
| COc1ccc2c(c1)c(CC(=O)O)c(C)n2C(=O)c1ccc(Cl)cc1 | inactive | – |
| COc1cc(-c2nc(NC(=O)c3cc4cc(C)cc(C)c4n3CC(=O)O)sc2CCC2CCCCC2)c(OC)cc1Cl | – | 4.61 µM (active) |
| CC(=O)OC/C=C(\C)CCC=C(C)C | inactive | – |
| CCCCCCCCCCCCCCCCCC(=O)O | – | 20 µM (active) |
| Cc1oc(-c2ccccc2)nc1CCOc1cccc2c1ccn2CCC(=O)O | inactive | – |
| Cc1ccccc1Cl | inactive | – |
